{"source": "paper PMC4336329", "about": "(PLoS ONE, 2015)", "note": "Among all 310,000 compounds or so, about 14,000 (4.5%) showed an effect of 50% or more. Effects have a minus sign here. Shown is part of a subset that was picked to be rich in strong results.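 Further: peak tail current of the secondary pulse compared with the same well before compound.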", "data": [{"molecular_target": "human ether-à-go-go-related gene (hERG) potassium channel (human, UniProt Q12809)", "sequence (Q12809 whole entry, looked up)": "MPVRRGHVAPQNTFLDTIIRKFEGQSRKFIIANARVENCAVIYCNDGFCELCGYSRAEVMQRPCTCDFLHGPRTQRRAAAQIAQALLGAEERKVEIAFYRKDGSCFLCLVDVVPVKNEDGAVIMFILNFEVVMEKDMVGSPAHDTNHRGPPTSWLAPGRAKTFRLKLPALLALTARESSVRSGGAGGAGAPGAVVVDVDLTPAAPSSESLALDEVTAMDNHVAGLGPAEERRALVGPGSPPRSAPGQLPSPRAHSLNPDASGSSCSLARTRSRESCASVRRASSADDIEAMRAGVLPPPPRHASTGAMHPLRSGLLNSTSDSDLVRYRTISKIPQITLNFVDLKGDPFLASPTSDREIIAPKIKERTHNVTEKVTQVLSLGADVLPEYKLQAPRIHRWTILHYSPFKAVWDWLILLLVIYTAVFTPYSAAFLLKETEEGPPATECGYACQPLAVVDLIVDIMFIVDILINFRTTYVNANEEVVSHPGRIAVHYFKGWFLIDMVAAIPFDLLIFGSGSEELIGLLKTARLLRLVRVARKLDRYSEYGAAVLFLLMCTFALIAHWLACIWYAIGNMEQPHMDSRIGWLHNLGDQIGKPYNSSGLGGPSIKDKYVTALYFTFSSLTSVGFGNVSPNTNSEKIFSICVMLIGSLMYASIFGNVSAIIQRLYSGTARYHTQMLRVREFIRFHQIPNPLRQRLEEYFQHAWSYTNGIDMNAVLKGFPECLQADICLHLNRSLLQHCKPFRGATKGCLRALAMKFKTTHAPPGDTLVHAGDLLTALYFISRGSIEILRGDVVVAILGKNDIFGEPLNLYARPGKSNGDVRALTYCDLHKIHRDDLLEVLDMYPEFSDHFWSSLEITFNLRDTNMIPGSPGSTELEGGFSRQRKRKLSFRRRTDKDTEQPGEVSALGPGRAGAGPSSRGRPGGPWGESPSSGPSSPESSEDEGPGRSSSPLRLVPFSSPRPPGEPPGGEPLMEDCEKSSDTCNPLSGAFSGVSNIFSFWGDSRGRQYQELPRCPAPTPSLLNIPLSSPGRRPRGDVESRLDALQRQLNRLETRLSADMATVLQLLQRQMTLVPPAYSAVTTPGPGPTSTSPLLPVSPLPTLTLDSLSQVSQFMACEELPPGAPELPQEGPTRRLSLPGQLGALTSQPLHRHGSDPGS", "experiment": "primary screen, population patch clamp on CHO cells stably expressing hERG; higher = less effect of the substance", "units": {"hERG current change (%, negative = inhibition) at 10uM": "%"}, "values": [{"smiles": "CCOc1ccc(S(=O)(=O)N2CCN(S(=O)(=O)c3ccc(C(C)=O)cc3)CC2)cc1", "hERG current change (%, negative = inhibition) at 10uM": 0.493}, {"smiles": "COC(=O)C1=C(C)N(c2cccc3ccccc23)C(=O)C1", "hERG current change (%, negative = inhibition) at 10uM": -6.64}, {"smiles": "COc1ccc(C(=O)C2CCCN(Cc3ccc(Sc4nncn4C)o3)C2)cc1F", "note": "(centres unmarked)", "hERG current change (%, negative = inhibition) at 10uM": -15.4}, {"smiles": "Cc1ccccc1C(OCC(O)CN1CCC(C(N)=O)CC1)c1ccccc1", "note": "(centres unmarked)", "hERG current change (%, negative = inhibition) at 10uM": -59.3}, {"smiles": "CCN(CC)CCOc1ccccc1OC.O=C(O)C(=O)O", "hERG current change (%, negative = inhibition) at 10uM": -11}, {"smiles": "Cc1ccc(Nc2nc(N)nc(CSC(=S)N3CCN(c4ccccc4)CC3)n2)cc1", "hERG current change (%, negative = inhibition) at 10uM": 8.32}, {"smiles": "COCCn1c(SCC(=O)N2CCCC2)nc2c([nH]c3ccccc32)c1=O", "hERG current change (%, negative = inhibition) at 10uM": -61.3}, {"smiles": "COc1ccc(NC(=O)CN2CCCN(S(=O)(=O)c3ccc(F)cc3)CC2)c(OC)c1", "hERG current change (%, negative = inhibition) at 10uM": -54.6}, {"smiles": "O=C(Nc1ccc(NC(=O)c2cccs2)cc1)c1ccc2c(c1)OCCO2", "hERG current change (%, negative = inhibition) at 10uM": 15.6}, {"smiles": "COc1ccc(NC(C)=O)cc1NC(=O)CN1CCN(CC(=O)Nc2ccccc2Cl)CC1", "hERG current change (%, negative = inhibition) at 10uM": -53.3}, {"smiles": "Cc1ccccc1CN1CCCC(C(=O)Nc2ccccc2Oc2cccnc2)C1", "note": "(centres unmarked)", "hERG current change (%, negative = inhibition) at 10uM": 0.0346}, {"smiles": "Cc1ccc(C)n1-c1ncc(Br)cn1", "hERG current change (%, negative = inhibition) at 10uM": 6.58}, {"smiles": "Cc1ccc(C2(CCNCc3ccco3)CCOC(C(C)C)C2)cc1", "note": "(centres unmarked)", "hERG current change (%, negative = inhibition) at 10uM": -35.6}, {"smiles": "COCCCNC(=O)[C@H]1N2C(=O)c3ccccc3C2SC1(C)C", "note": "(some centres unmarked)", "hERG current change (%, negative = inhibition) at 10uM": 15.3}, {"smiles": "COc1cccc(OC)c1C(=O)Nc1ccc2c(c1)Cc1ccccc1-2", "hERG current change (%, negative = inhibition) at 10uM": 15.5}, {"smiles": "CSc1ncc(C(=O)Nc2cccc(C)c2C)c(C)n1", "hERG current change (%, negative = inhibition) at 10uM": 9.56}, {"smiles": "OCC1(CCc2ccccc2)CCN(Cc2c(F)ccc(F)c2F)CC1", "hERG current change (%, negative = inhibition) at 10uM": -36.9}, {"smiles": "Cn1c(=O)n(Cc2ccccc2)c(=O)c2c1nc1n2CCN1Cc1ccco1", "hERG current change (%, negative = inhibition) at 10uM": -36.7}, {"smiles": "O=C(c1ccccc1)c1ccc(OCC(O)CN2CCCCC2)cc1", "note": "(centres unmarked)", "hERG current change (%, negative = inhibition) at 10uM": -39.9}, {"smiles": "Cc1ccccc1Nc1nc(N)nc(CSc2ccc(F)cc2)n1", "hERG current change (%, negative = inhibition) at 10uM": -50.4}, {"smiles": "Cc1ccc2c(c1)N(C(=O)CCC(=O)NCCCN1CCOCC1)CC(C)O2", "note": "(centres unmarked)", "hERG current change (%, negative = inhibition) at 10uM": -13.5}, {"smiles": "CN(C(=O)c1cc2c(s1)-c1ccccc1S(=O)(=O)C2)c1ccccc1F", "hERG current change (%, negative = inhibition) at 10uM": -3.69}, {"smiles": "Cc1ccc(NC(=S)N2CCN(S(=O)(=O)c3ccccc3)CC2)cc1C", "hERG current change (%, negative = inhibition) at 10uM": 11.6}, {"smiles": "Cc1cccc(OCC(=O)NCCCNC(=O)c2ccc(C)nc2)c1", "hERG current change (%, negative = inhibition) at 10uM": 17.9}, {"smiles": "COc1ccc(-c2ccc(NS(=O)(=O)c3cc([N+](=O)[O-])c(C)c([N+](=O)[O-])c3)cc2)nn1", "hERG current change (%, negative = inhibition) at 10uM": -11.3}, {"smiles": "Cc1ccccc1NC(=O)CN(C)S(=O)(=O)c1cccs1", "hERG current change (%, negative = inhibition) at 10uM": 2.52}, {"smiles": "C=CCn1c(=O)c(C(=O)NCc2ccccc2)c(O)c2ccccc21", "hERG current change (%, negative = inhibition) at 10uM": 15.4}, {"smiles": "O=C(NCc1ccccc1)[C@]1(C(F)(F)F)C[C@H](CCc2ccccc2)CCCO1", "hERG current change (%, negative = inhibition) at 10uM": 3.84}, {"smiles": "Cc1cccc(C)c1NC(=O)CNC(=O)C(Cc1ccccc1)NC(=O)c1ccccc1", "note": "(centres unmarked)", "hERG current change (%, negative = inhibition) at 10uM": 13.5}, {"smiles": "COc1ccc(CN2CCC(n3nccc3NC(=O)C3CCCC3)CC2)cc1", "hERG current change (%, negative = inhibition) at 10uM": -68.9}, {"smiles": "COc1ccc(C(=O)OCC(=O)Nc2c(C)n(C)n(-c3ccccc3)c2=O)cc1OC", "hERG current change (%, negative = inhibition) at 10uM": 16.5}, {"smiles": "CCc1ccc(OCC(=O)NNC(=O)c2nn(CC)c(=O)c3ccccc23)cc1", "hERG current change (%, negative = inhibition) at 10uM": -57.9}, {"smiles": "Cc1oc(C2CC2)cc1C(=O)O", "hERG current change (%, negative = inhibition) at 10uM": -9.52}, {"smiles": "COc1ccc(N(CC(=O)Nc2cccc(SC)c2)S(C)(=O)=O)cc1", "hERG current change (%, negative = inhibition) at 10uM": -12.5}, {"smiles": "CC1(C)Cc2c(cnn2-c2cccc(F)c2)C(NC(=O)CSc2ccccn2)C1", "note": "(centres unmarked)", "hERG current change (%, negative = inhibition) at 10uM": -20.6}, {"smiles": "O=[N+]([O-])c1c(Nc2ccc(O)cc2)cc(Cl)c2nonc12", "hERG current change (%, negative = inhibition) at 10uM": -26.1}, {"smiles": "CC(=O)c1cn(C)c(=O)n(C)c1=O", "hERG current change (%, negative = inhibition) at 10uM": 4.7}, {"smiles": "O=c1[nH]c(NCCO)nc2c1C1(CCCCC1)Cc1ccccc1-2", "hERG current change (%, negative = inhibition) at 10uM": 7.03}, {"smiles": "CCC1C(=O)NCCN1C(=O)c1cccc(OC2CCN(S(=O)(=O)N(C)C)CC2)c1", "note": "(centres unmarked)", "hERG current change (%, negative = inhibition) at 10uM": 14}, {"smiles": "CN(CCCNC(=O)c1cc2c(Cl)nc3ccccc3c2s1)Cc1ccccc1", "hERG current change (%, negative = inhibition) at 10uM": -44.3}, {"smiles": "O=c1c2ccccc2nc2n1CCN2Cc1ccc(Cl)cc1", "hERG current change (%, negative = inhibition) at 10uM": -51.9}, {"smiles": "COc1ccc(-n2c(C)nc3sc4c(c3c2=O)CCCC4)cc1", "hERG current change (%, negative = inhibition) at 10uM": -20.3}, {"smiles": "Cc1nnc(NC(=O)CSc2nnc(C)n2Cc2ccccc2)s1", "hERG current change (%, negative = inhibition) at 10uM": 17.7}, {"smiles": "Brc1ccc(OCc2ccccc2)c(CNCc2ccncc2)c1.Cl", "hERG current change (%, negative = inhibition) at 10uM": -19.9}, {"smiles": "CSc1ccc(C(=S)N2CCN(Cc3ccccc3)CC2)cc1", "hERG current change (%, negative = inhibition) at 10uM": -50.4}, {"smiles": "Cc1ccc(NC(=O)C2CCN(S(=O)(=O)c3ccc4c(c3)CCCC(=O)N4)CC2)cc1N(C)C", "hERG current change (%, negative = inhibition) at 10uM": -14.7}, {"smiles": "CC(C)CN(C(=O)COC(=O)C(C)N1C(=O)c2ccccc2C1=O)c1c(N)n(Cc2ccccc2)c(=O)[nH]c1=O", "note": "(centres unmarked)", "hERG current change (%, negative = inhibition) at 10uM": -7.78}, {"smiles": "COc1ccc(CNC(=O)c2ccc(CS(=O)Cc3cccc(Cl)c3)o2)cc1", "note": "(centres unmarked)", "hERG current change (%, negative = inhibition) at 10uM": -37.5}, {"smiles": "O=C1Nc2cc(C(=O)NCCCN3CCCC3)ccc2S/C1=C\\c1ccccc1", "hERG current change (%, negative = inhibition) at 10uM": -51.4}, {"smiles": "Cc1c(NC(=O)Cc2ccccc2)cccc1C(=O)NN1C(=O)c2ccccc2C1=O", "hERG current change (%, negative = inhibition) at 10uM": -10.2}, {"smiles": "CCCCc1c(C)nc2c(OC)cccc2c1SCC(=O)O", "hERG current change (%, negative = inhibition) at 10uM": 12.3}, {"smiles": "Cc1cccc(CN2C3=NCCCN3c3ccccc32)c1.Cl", "hERG current change (%, negative = inhibition) at 10uM": -57.4}, {"smiles": "CN(C)c1cccc(C(=O)N2CCCC(C(=O)c3cc(F)ccc3F)C2)c1", "note": "(centres unmarked)", "hERG current change (%, negative = inhibition) at 10uM": 0.21}]}]}
